Laboratory results as given in PubChem BioAssay AID588352 (The Scripps Research Institute Molecular Screening Center, 2011).
Out of some 360,000 compounds screened, about 620 (0.17%) were called active.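 How the source made its calls: active means inhibition above a per-campaign cutoff, the mean of all compounds plus 3 SD (cut at about 60% in these data); inactive means the rest.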 The list comes from a sample in which actives are over-represented; it also holds similar structures and randomly drawn compounds.

target: Nuclear receptor coactivator 3 (Homo sapiens) (UniProt Q9Y6Q9); test: NCOA3 GAL4-fusion reporter inhibition – cell-based, luminescence, primary screen (AID 588352); conditions: HEK293 GAL4-SRC3 luciferase reporter, at 3.6 µM, stronger effect = higher value;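 further: 0% = DMSO-treated cells and 100% = gossypol-treated cells at 36 µM; higher means less SRC3-driven luciferase light from the GAL4 reporter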
Sequence (Q9Y6Q9 whole entry, looked up, the tested form may be a part): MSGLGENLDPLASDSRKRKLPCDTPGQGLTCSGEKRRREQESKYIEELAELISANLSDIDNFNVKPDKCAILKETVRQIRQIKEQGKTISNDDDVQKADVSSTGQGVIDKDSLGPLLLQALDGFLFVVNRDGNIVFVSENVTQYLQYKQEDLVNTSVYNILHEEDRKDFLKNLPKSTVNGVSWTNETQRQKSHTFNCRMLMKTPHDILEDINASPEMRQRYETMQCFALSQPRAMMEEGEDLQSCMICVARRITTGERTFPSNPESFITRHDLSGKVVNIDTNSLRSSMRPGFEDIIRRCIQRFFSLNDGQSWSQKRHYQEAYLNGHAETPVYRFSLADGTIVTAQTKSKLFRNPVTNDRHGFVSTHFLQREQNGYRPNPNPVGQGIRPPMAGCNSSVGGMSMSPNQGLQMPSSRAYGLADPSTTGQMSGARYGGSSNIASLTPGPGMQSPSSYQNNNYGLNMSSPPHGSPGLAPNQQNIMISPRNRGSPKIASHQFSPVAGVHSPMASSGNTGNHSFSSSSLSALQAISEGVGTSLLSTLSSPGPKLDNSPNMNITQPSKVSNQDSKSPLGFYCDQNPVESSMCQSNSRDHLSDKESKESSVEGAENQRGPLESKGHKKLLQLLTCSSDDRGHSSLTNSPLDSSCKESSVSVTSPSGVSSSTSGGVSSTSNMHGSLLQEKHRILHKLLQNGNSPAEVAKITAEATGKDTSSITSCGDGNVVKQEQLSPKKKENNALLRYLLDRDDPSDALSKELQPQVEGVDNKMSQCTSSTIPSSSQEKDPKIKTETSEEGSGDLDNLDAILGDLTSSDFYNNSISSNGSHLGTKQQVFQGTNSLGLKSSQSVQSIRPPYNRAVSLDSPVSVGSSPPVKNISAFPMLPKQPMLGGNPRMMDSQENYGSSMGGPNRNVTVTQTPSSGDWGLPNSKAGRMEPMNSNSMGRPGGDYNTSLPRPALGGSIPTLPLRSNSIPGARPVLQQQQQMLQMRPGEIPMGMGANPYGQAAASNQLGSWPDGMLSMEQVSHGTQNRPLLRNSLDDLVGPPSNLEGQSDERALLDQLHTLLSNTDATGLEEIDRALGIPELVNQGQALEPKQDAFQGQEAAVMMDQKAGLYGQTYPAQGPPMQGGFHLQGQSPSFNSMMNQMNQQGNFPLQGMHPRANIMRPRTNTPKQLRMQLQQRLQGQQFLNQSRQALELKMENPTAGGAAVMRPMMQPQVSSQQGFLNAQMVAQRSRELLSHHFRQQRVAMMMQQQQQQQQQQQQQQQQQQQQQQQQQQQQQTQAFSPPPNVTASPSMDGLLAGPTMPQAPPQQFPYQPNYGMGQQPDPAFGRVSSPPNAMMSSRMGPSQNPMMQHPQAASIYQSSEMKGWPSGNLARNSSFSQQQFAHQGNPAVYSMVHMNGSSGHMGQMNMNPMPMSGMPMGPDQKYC

Row | SMILES | inhibition
1 | CCc1nnc(NC(=O)CCN(c2ccc(C)cc2)S(=O)(=O)c2ccccc2)s1 | 3.02% (inactive)
2 | Cc1nc2nc(COc3ccccc3)[nH]n2c(=O)c1Cc1ccccc1 | -32.6% (inactive)
3 | O=C(CN1C(=O)c2ccccc2S1(=O)=O)N1CCc2ccccc21 | 78.1% (active)
4 | CCOC(=O)c1[nH]cnc1C(=O)NC1CCCCC1 | -23% (inactive)
5 | O=C(CCNS(=O)(=O)c1ccccc1)NCCSc1ccc(Br)cc1 | -5.67% (inactive)
6 | C/C=C(/C)C(=O)O[C@@H]1c2cc3c(c4c2[C@@]2(CO4)C(=O)C(OC)=C(OC)C=C2C[C@@H](C)[C@H]1C)OCO3 | -4.38% (inactive)
7 | Clc1ccc(-c2nnc(-c3ccccc3)nc2N2CCSCC2)cc1 | 5.59% (inactive)
8 | CCc1nc2ccc(C(=O)NCc3ccc(OC)cc3)cn2c1N(CC)Cc1cccc(Br)c1 | 0.61% (inactive)
9 | CCCNC(=O)C1(C)CCCN(C(=O)c2cccc(OC(C)=O)c2C)C1 (stereo not drawn) | -10.9% (inactive)
10 | COc1ccccc1NS(=O)(=O)c1ccc(C)c(C(=O)NNC(=O)c2csc(N3CCOCC3)n2)c1 | -18.4% (inactive)
11 | CC(=O)c1c(C)c[nH]c1C | 11% (inactive)
12 | CC1(C(=O)NS(=O)(=O)c2ccc(C#N)cc2)CCN1C(=O)c1ccc(C2CCCCC2)cc1 (stereo not drawn) | 8.43% (inactive)
13 | COc1cccc2cc(C(=O)NCc3ccc(C)cc3)c(=N)oc12 | 14.3% (inactive)
14 | N#C/C(=C(\O)CCl)c1nnc2n1CCCCC2 | 9.47% (inactive)
15 | CC(C)[C@@H](C(=O)OCC(=O)c1ccc2c(c1)NC(=O)CO2)N1C(=O)c2ccccc2C1=O | -6.83% (inactive)
16 | Cc1c(C(=O)c2cccc([N+](=O)[O-])c2)c2ccccn2c1CCC#N | 26.8% (inactive)
17 | COC(=O)CN1C(=O)[C@H]2[C@@H](C3CC3)N3C(=O)CN(Cc4ccc(-c5ccccc5)cc4)C(=O)[C@@]3(Cc3ccccc3)[C@H]2C1=O | 9.14% (inactive)
18 | Cc1cccc(N2C(=O)SC(SC(=Nc3ccccc3)Nc3ccccc3)C2=O)c1 (stereo not drawn) | -7.91% (inactive)
19 | CCCC(NCC(=O)Nc1ccccc1C(=O)NC1CC1)c1ccccc1 (stereo not drawn) | 4.81% (inactive)
20 | CCOC1=C2[C@@H](CN(S(=O)(=O)c3ccc(C)cc3)[C@H]2c2ccccc2F)[C@H]2C(=O)N(Cc3ccccc3)C(=O)[C@H]2C1 | 2.22% (inactive)
21 | CCCCCCCCn1c2c(c(=N)c3c1CCC3)CCCC2 | 80% (active)
22 | COCCn1cnc2c1c(=O)n(CC(=O)NN)c(=O)n2Cc1ccccc1 | 1.62% (inactive)

Row | SMILES | inhibition
23 | Cc1cccc(Cn2cnc3c(N)c(C)c(C)cc32)c1 | 8.42% (inactive)
24 | O=C(CN1CCN(c2ncccn2)CC1)Nc1ccccc1C(F)(F)F | 17.7% (inactive)
25 | Cn1c(CC(=O)Nc2ccc(F)cc2)nnc1SCC(=O)NC1CCCCC1 | -3.83% (inactive)
26 | COc1cc(NC(=S)NNC(=O)CC(C)C)c(OC)cc1Cl | 17.8% (inactive)
27 | Cc1cc(NC(=O)CN2C(=O)NC(CC(C)C)C2=O)no1 (stereo not drawn) | -3.85% (inactive)
28 | O=S(=O)(/C=C/c1ccccc1)N1CCNCC1 | 18.6% (inactive)
29 | Cc1[nH]c(=O)c(C(=O)/C=C/c2ccccc2)c2c1CCCC2 | 64.9% (active)
30 | O=C(Nc1cc(Br)ccc1F)c1nc[nH]c1C(=O)NCc1ccccc1 | 16.5% (inactive)
31 | Cc1ccc(OCCNC(=O)c2cccc(S(=O)(=O)N3CCN(Cc4ccccc4)CC3)c2)cc1 | 0.45% (inactive)
32 | COc1ccc(CNC(=O)COC(=O)C2=Cc3ccccc3OC2)cc1 | -19.6% (inactive)
33 | Cc1ccc(C(c2sc3nc(C)nn3c2O)N2CCN(c3ccccc3)CC2)cc1 (stereo not drawn) | -21.5% (inactive)
34 | O=S(=O)(NCCc1ccc(Cl)cc1)c1cccs1 | 14% (inactive)
35 | Cc1cccc2cc(CN(C(=O)c3cccs3)c3ccccc3)c(=O)[nH]c12 | 15.8% (inactive)
36 | CCc1nc2c(OCCOc3ccccc3)cccn2c1N(C)C(=O)c1cccs1 | -22.5% (inactive)
37 | CC(C)(CSc1nncn1/N=C/c1ccco1)NS(=O)(=O)c1ccc(Cl)cc1 | 0.37% (inactive)
38 | COc1ccc(C(=O)Nc2ccccc2C(=O)N/N=C/c2ccc(O)c(OC)c2)cc1 | 69.8% (active)
39 | CCCN(CCC)S(=O)(=O)c1ccc(C(=O)N2CC3CCC(CC3)C2)cc1 | 21.3% (inactive)
40 | CN(CC(=O)Nc1c(Cl)cccc1Cl)C(=O)CC1OC(=O)c2ccccc21 (stereo not drawn) | 12.4% (inactive)
41 | CC(C)CC(CO)N1CCN(C(=O)c2ccc(Cl)cc2Cl)CCC1=O (stereo not drawn) | 5.22% (inactive)
42 | CC(C)C(c1nnnn1C1CCCCC1)N1CCN(C(=O)c2ccco2)CC1 (stereo not drawn) | -1.28% (inactive)
43 | COc1cc(NC(=O)C2=C(C)OCCS2)c(Cl)cc1C(=O)NCCCN1CCCC(C)C1 (stereo not drawn) | -22.7% (inactive)
44 | CCOC(=O)c1csc(CCNC(=O)c2oc3c(Cl)cc(C)cc3c2C)n1 | -12.1% (inactive)

Row | SMILES | inhibition
45 | O=C(Nc1cc(-c2ccccc2)nn1-c1ccccc1F)c1ccc([N+](=O)[O-])cc1 | -5.69% (inactive)
46 | COc1ccc(OC)c(Cc2cnc3nc(N)nc(N)c3c2C)c1 | 63.7% (active)
47 | Cc1c(NC(=O)COC(=O)/C=C/c2cccc(F)c2)c(=O)n(-c2ccccc2)n1C | -6.79% (inactive)
48 | O=C(NCC1(N2CCCCC2)CCCCC1)c1ccc(NS(=O)(=O)c2ccc(F)cc2)cc1 | -2.32% (inactive)
49 | Cc1c(CN2CCC(n3nccc3NC(=O)CCc3ccccc3)CC2)cnn1C | 23.5% (inactive)
50 | CN(c1ccc2nc3ccccc3c(=O)n2n1)C1CCCCC1 | 73.1% (active)
51 | CC(=O)NN=C(C)c1ccc(NC(=O)C2CC2)cc1 | 0.05% (inactive)
52 | CCNC(=O)C1(C)CCCN1C(=O)c1ccc(N(C)C)cc1 (stereo not drawn) | -7.5% (inactive)
53 | COC(=O)Cc1[nH]n(-c2nc3ccccc3s2)c(=O)c1C(C)=Nc1ccc(OC)cc1 | 86.7% (active)
54 | CCN(Cc1ccccc1)C(=O)CN1C(=S)NC(C)(C)CC1C (stereo not drawn) | -5.54% (inactive)
55 | Nc1nc(SCC(=O)NNc2c(Cl)cc(Cl)cc2Cl)n[nH]1 | 18% (inactive)
56 | CCC(NC(=O)C1CCCC1)c1ccc(C)cc1 (stereo not drawn) | -5.79% (inactive)
57 | CCC(O)C1CCN(Cc2cn(-c3ccc(OC)cc3)nc2-c2cccc(F)c2)CC1 (stereo not drawn) | 14% (inactive)
58 | O=C1c2ccncc2C(=O)N1C1CCCCC1 | -19.6% (inactive)
59 | O=C(N/N=C/c1ccccc1O)/C(=C/c1ccccc1)CCO | 43.6% (inactive)
60 | Cc1cccc(N2CCN(C(=O)COCc3cc(-c4ccc5c(c4)OCO5)on3)CC2)c1C | -10.1% (inactive)
61 | Cc1occc1-c1nnc(SCC(=O)NC2CCCCC2)o1 | 15.9% (inactive)
62 | O=C(NCc1ccco1)C1CCCN1S(=O)(=O)c1ccccc1C(F)(F)F (stereo not drawn) | 8.79% (inactive)
63 | Cc1ccsc1C1C(C#N)=C(N)OC2=C1C(=O)CC(C)C2 (stereo not drawn) | -1.41% (inactive)
64 | CSc1cc(C)n(-c2ccccc2C)c(=S)c1C(C)=O | -24.7% (inactive)
65 | O=C(NNS(=O)(=O)Cc1ccccc1)c1ccc([N+](=O)[O-])cc1 | -12.1% (inactive)
66 | C=CCn1c(C)cc(C2=NNC(=NCC)SC2)c1C | 86% (active)

Row | SMILES | inhibition
67 | Cc1noc(C)c1C(=O)N1CCC1(C)C(=O)NS(=O)(=O)c1ccc(C#N)cc1 (stereo not drawn) | -19.1% (inactive)
68 | Cc1ccsc1C(=O)OCC(=O)c1cc(C)n(CC2CCCO2)c1C (stereo not drawn) | 80.6% (active)
69 | CC(=O)Nc1ccc(-c2ccnc3c2CC(C(=O)NC(C)C)O3)cc1 (stereo not drawn) | 10.3% (inactive)
70 | CC(C)(C)c1nc2ccccc2c(=O)n1N1C(=O)c2ccccc2C1=O | 2.66% (inactive)
71 | CC1(C)NC(=O)N(CC(=O)Nc2cc(C(F)(F)F)cc(C(F)(F)F)c2)C1=O | 22.2% (inactive)
72 | CC(OC(=O)c1ccc(NS(=O)(=O)c2ccc3[nH]c(=O)[nH]c3c2)cc1)C(=O)Nc1cccc(Cl)c1Cl (stereo not drawn) | 4.52% (inactive)
73 | COC(=O)c1ccc(NC(=O)CSc2nc(N)c(NC(=O)c3ccc(Br)o3)c(=O)[nH]2)cc1 | 11.5% (inactive)
74 | Cc1c(CN2CCC(CO)(CCOc3ccccc3)CC2)[nH]c2ccc(Cl)cc12 | -36.5% (inactive)
75 | COc1ccc(NC2CCCN(C(=O)c3ccccc3-c3ncc[nH]3)C2)cc1 (stereo not drawn) | -11.7% (inactive)
76 | CC1CCCC(C)N1C(=O)COC(=O)COc1ccccc1C#N (stereo not drawn) | 13.1% (inactive)
77 | CC(C)OC(=O)c1ccc(NCc2cc(O)ccc2O)cc1Cl | -31.6% (inactive)
78 | Brc1ccc2nc(-c3ccccc3)c(Cc3ccccc3)n2c1 | -38.3% (inactive)
79 | CCCCn1c(N)c(N(CCC(C)C)C(=O)CC2OC(=O)c3ccccc32)c(=O)[nH]c1=O (stereo not drawn) | 12.2% (inactive)
80 | N#Cc1ccccc1S(=O)(=O)N1CCN(C(=O)c2cc(-c3ccccc3)nn2-c2ccccc2)CC1 | 4.59% (inactive)
81 | COc1ccc(OC)c(NC(=O)CN(C)CCOc2ccc(Br)cc2)c1 | 4.03% (inactive)
82 | COc1ccc(-c2nc(N)ncc2-c2ccc(Cl)cc2)c(O)c1 | 1.54% (inactive)
83 | Cc1cc(C)nc(SCc2nnc(SCC(=O)OC3CCCCC3)o2)n1 | -10.7% (inactive)
84 | CC/C(C)=N/Nc1nc2sc3c(c2c(=O)[nH]1)CC(C)(C)OC3 | -4.5% (inactive)
85 | COc1ccc(C(=O)N2CCCCC2C(=O)Nc2ccc(-n3nc(C)cc3C)cc2)o1 (stereo not drawn) | -17.3% (inactive)
86 | COC(=O)/C(=C1\Oc2ccc(C(C)(C)C)cc2S1)C(F)(F)F | 5.95% (inactive)
87 | CC(C)c1cc(C(N)=O)c(NC(=O)c2cccc(COc3ccc(Br)cc3)c2)s1 | -149% (inactive)
88 | Brc1c(CSc2nncc3ccccc23)nc2ccccn12 | -11.5% (inactive)

Row | SMILES | inhibition
89 | CCNC(=O)NC(=O)C(C)OC(=O)C1CCN(S(=O)(=O)c2ccccc2F)CC1 (stereo not drawn) | 18.3% (inactive)
90 | Cc1ccc(NC(=O)NC(=O)CSc2nnc(-c3ccc(OC(F)F)cc3)n2N)c(C)c1 | -17.3% (inactive)
91 | CN(C)c1ccc(NC(=O)c2ccncc2)c2ccccc12 | 1.55% (inactive)
92 | CC(C)CC[n+]1ccn(C2=C([O-])c3ccccc3C(=O)/C2=N\S(=O)(=O)c2ccccc2)c1 | -4.74% (inactive)
93 | CSCCC(=O)N1CCCC(CNC(=O)c2ccccc2Cl)C1 (stereo not drawn) | 13.3% (inactive)
94 | COC(=O)/C=C(\Oc1ccccc1)C1(O)CCCCC1 | 9.01% (inactive)
95 | CC1(C(=O)O)CCCN(C(=O)/C=C/c2ccccc2)C1 (stereo not drawn) | -1.88% (inactive)
96 | COc1ccc(Cl)cc1NC(=O)C(C)N1CCc2ccccc21 (stereo not drawn) | -3.25% (inactive)
97 | Cc1cc(S(=O)(=O)NC2CCCC2)ccc1-n1cnnn1 | 2.04% (inactive)
98 | CC(C)(C)OC(=O)NCCCCCNC(=O)c1nc[nH]c1C(=O)NCc1ccccc1 | -1.92% (inactive)
99 | COCCn1cnc2c1c(=O)n(Cc1ccc(Br)cc1)c(=O)n2Cc1ccccc1 | -1.52% (inactive)
100 | O=S(=O)(c1cccc(-c2cn3ccccc3n2)c1)N1CCCC1 | 11.7% (inactive)
101 | C[C@H](C(=O)CC(=O)OC(C)(C)C)[C@H](O)c1ccc(C(F)(F)F)cc1 | 4.25% (inactive)
102 | Cc1cc2ncn(CCCCOc3ccccc3)c2cc1C | -3.7% (inactive)
103 | COc1ccc2c(c1)c(=Cc1ccc(N(C)C)cc1)c1cc(-c3ccccc3)[n+](C)n12 | 72.6% (active)
104 | COc1ccc(N(C(=O)c2snc(C(N)=O)c2N)C(C(=O)NC2CCCC2)c2ccco2)cc1OC (stereo not drawn) | -3.31% (inactive)
105 | COc1cccc(OC)c1C(=O)OCC(=O)/C(C#N)=C(\C)N | 7.58% (inactive)
106 | CCN1/C(=C\c2ccc3ccccc3[n+]2CC)Sc2cc(C)ccc21 | 64.7% (active)
107 | C=CCSc1nnc(Cn2c(=O)sc3ccccc32)n1C | 5.67% (inactive)
108 | CCOC(=O)c1c(C)n(C)c2ccc(OC)c(NC(=O)CN3CCC4(CC3)OCCO4)c12 | 6.95% (inactive)
